The results in this text go back to PubChem BioAssay AID1578 (Sanford-Burnham Center for Chemical Genomics, 2009).

SMILES strings stand for the structures. Values joined by “and” are separate entries in the source; they are usually repeats but may differ in a detail not shown here. Identical values can stand only once. Screen size: about 290,000 compounds; about 3,000 (1%) were called active. The sample holds actives, similar compounds and a random draw of the others, so the mix is not that of the screen. Cut-off read from the data, not from the text of the source: active = inhibition mostly above about 36% (no sharp cut-off); inactive = mostly below about 34%. A structure can be active in one record and inactive in another.

The experiment can be described thus: inhibition of NOD1-driven NF-kB reporter – cell-based, luminescence, uHTS, primary screen (AID 1578).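 Note: HEK-293T reporter cells stimulated with the NOD1 agonist gamma-tri-DAP.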 The following applies: NOD1-driven NF-kB luciferase reporter cells, at 4 µM, stronger effect = higher value.
Consider `CC1=CC2/C=C(\C)CCC(O)C(O)/C=C/C(=O)C23C(=O)NC(CC(C)C)C3C1C` (stereo not given), for which the inhibition was 90.7% (active).
The result for `CN1C(=O)/C(=C/C=C/c2ccco2)C(=O)NC1=S` reads -4.7% (inactive); that for `Cc1cccc(CN2CCCN(Cc3ccc(Cl)cc3)S2(=O)=O)c1`, 2.2% (inactive); that for `CCOc1nc(NC(C)C)nc(N2CC3CC(C2)c2cccc(=O)n2C3)n1` (stereo not given), -38.6% (inactive).
Under `Cc1c(C=O)c2ccccc2n1Cc1ccccc1F` stands 5% (inactive); under `CCCCCn1c(=O)c(C(=O)Nc2ccncc2)c(O)c2ccccc21`, 69.7% (active).
The result for `CC[C@@]1(O)C(=O)OCc2c1cc1n(c2=O)Cc2cc3c(NC(=O)CN)cccc3nc2-1` reads 7.7% (inactive); that for `CN(CCCCC(=O)/C=N/O)Cc1ccccc1` (tested in a mixture with another compound), -7.6% (inactive); that for `Cc1cc(N2CCCC2)ccc1C=C(C#N)C#N`, -24.7% (inactive).
In the case of `CC(=O)OC(C)(C)/C=C/C(=O)[C@](C)(O)[C@H]1[C@H](O)C[C@@]2(C)[C@@H]3CC=C4[C@H](C[C@H](O)C(=O)C4(C)C)[C@]3(C)C(=O)C[C@]12C`, the inhibition was 92.6% (active).
For the molecule `C/C1=C\[C@@H](C)C/C=C/[C@H]2[C@@H]3O[C@]3(C)[C@@H](C)[C@H]3[C@H](Cc4c[nH]c5ccccc45)NC(=O)[C@]32C(=O)/C=C/C(=O)[C@@H]1O`, the inhibition was -3.4% (inactive).
For `N#CC(C#N)=NNc1ccc(S(N)(=O)=O)cc1`, the inhibition was -10.8% (inactive).
For the molecule `O=S(=O)(c1ccc(Cl)cc1Cl)N1CCCC1c1cccnc1` (stereo not given), the inhibition was -4.1% (inactive).
Under `CCCCC(CC)COCCCN=Cc1c(O)[nH]c(=S)[nH]c1=O` (stereo not given) stands 34.9% (active); under `Oc1cccc(/C=N/NP(=S)(c2ccccc2)c2ccccc2)c1`, -0.8% (inactive); under `Cc1c(-c2cccc(Cl)c2)nc2ccccc2c1C(=O)N1CCC2(CC1)OCCO2`, -11.2% (inactive).
Under `Cc1cc(N2CCCCC2)ccc1C=C1C(=O)N(C)C(=S)N(C)C1=O` stands -10.1% (inactive); under `CCNC(=O)[C@H]1O[C@@H](n2cnc3c(N)ncnc32)[C@H](O)[C@@H]1O`, -5.6% (inactive).
The result for `Cc1nn(Cc2ccccc2)c(Cl)c1C(=O)OCC(=O)Nc1cccc2ccccc12` reads -17.7% (inactive); that for `CCCCCn1c(=O)c(C(=O)Nc2nc(CC(=O)OCC)cs2)c(O)c2ccccc21`, -28.8% (inactive).
With `Cc1ccsc1C(=O)C1CCCN(Cc2ccc(O)cc2)C1` (stereo not given), the inhibition is -32.6% (inactive).
As for `CCCCCCn1c(=O)c(C(=O)Nc2nc(CC(=O)OCC)cs2)c(O)c2ccccc21`, the inhibition was 58.7% (active).
Under `CCOC(=O)c1c(-n2c(C)cc(C=C3C(=O)NC(=O)NC3=O)c2C)sc2c1CCCC2` stands 1.7% (inactive); under `C[C@@H]1C[C@H]2OC(=O)C3(CO3)[C@H]2[C@H](O)[C@]2(C)C(=O)C3OC3[C@@H]12` (stereo not given in full), 65.6% (active).
With `CCCCCCNC(=O)N[C@@H](Cc1ccc(O)cc1)C(=O)NCCC[C@H]1CN2C(=NC[C@H]2C)N1CC1CCC1`, the inhibition is 2.9% (inactive).
Under `CCCCCn1c(=O)c(C(=O)NCc2ccncc2)c(O)c2ccccc21` stands 21.6% (inactive); under `C[C@H]1C[C@@H](C)C(=O)[C@@H]([C@H](O)CC2CC(=O)NC(=O)C2)C1`, 88% (active).
Under `O=C(Cc1ccccc1)Oc1cccc(-n2cnnn2)c1` stands -14.2% (inactive); under `CCCCOP(=O)(OCCCC)/C(C#N)=C(/C)O`, -14.2% (inactive); under `CN[C@H]1C[C@H]2O[C@@](C)([C@H]1OC)n1c3ccccc3c3c4c(c5c6ccccc6n2c5c31)C(=O)NC4`, 1.7% (inactive).
Under `CC(=O)OC(C)(C)/C=C/C(=O)C(C)(O)C1[C@H](O)C[C@@]2(C)C3CC=C4C(CC[C@@H](O)C4(C)C)[C@]3(CO)C(=O)C[C@]12C` (stereo not given in full) stands 12% (inactive).
`O=Cc1cn(Cc2c(F)cccc2Cl)c2ccccc12`: the inhibition was 66% (active).
Under `Cc1ccc(N2CCN(CCc3ccccc3)CC2)cc1` stands 10.7% (inactive); under `O=C(Nc1cccc(Cl)c1)c1c(O)c2c(n(Cc3ccccc3)c1=O)CCCC2`, -38.5% (inactive).
Under `C=CCn1c(O)c(C(CC)=NCCc2ccccc2)c(=O)[nH]c1=O` stands -24.2% (inactive); under `O=[N+]([O-])c1ccc(N2CCNCC2)cc1N1CCCCCC1`, -7.5% (inactive).
The result for `c1cncc(C2Nc3cccc4cccc(c34)N2)c1` reads 54.6% (active) and -3.4% (inactive); that for `CCCCCn1c(=O)c(C(=O)Nc2cccc(C)c2)c(O)c2ccccc21`, -15.2% (inactive).
As for `CC(C)C(=O)c1cn(Cc2ccccc2C#N)c2ccccc12`, the inhibition was -11.1% (inactive).
Under `Cc1ccsc1C(=O)C1CCCN(Cc2cc3ccccc3o2)C1` (stereo not given) stands 75.6% (active); under `CCC(C)C12CN3CCN(CC(C)(C3)C1=O)C2` (stereo not given), 4.3% (inactive); under `CN1CCN(c2nc([N+](=O)[O-])nn2C)CC1`, -15.4% (inactive).
With `CN(Cc1ccccc1)Cc1ccccc1OC(=O)N(C)C`, the inhibition is 2.4% (inactive).
The result for `CCN(CC)S(=O)(=O)c1ccc(NN=C(C#N)C#N)cc1` reads 9.7% (inactive); that for `Nc1ccccc1-[n+]1c(-c2ccccc2)cc(-c2ccccc2)cc1-c1ccccc1`, -5.4% (inactive); that for `COCc1ccc(CN2CCCC(C(=O)c3sccc3C)C2)o1` (stereo not given), -44.8% (inactive).
Under `C/C(=C\c1ccc(N(C)C)cc1)[N+](=O)[O-]` stands 41.9% (inactive); under `CCCCCCn1c(=O)c(C(=O)Nc2ccncc2)c(O)c2ccccc21`, 63.9% (active).
Under `COCCOC(=O)C1=C(N)Oc2c(c(=O)oc3ccccc23)C1c1ccncc1` (stereo not given) stands -14.2% (inactive); under `O=Cc1cn(Cc2ccccc2F)c2ccccc12`, 30.3% (inactive); under `Cc1cc(=O)oc2cc(OCC(=O)N3CCC(C(=O)O)(c4ccccc4)CC3)ccc12`, -7.5% (inactive).
For `c1cncc(C2CCCCN2)c1` (stereo not given), the inhibition was -6.3% (inactive).
Take `COc1ccc(/C=C/C(=O)c2c(O)n(CCC3=CCCCC3)c(=O)[nH]c2=O)cc1`: the inhibition was 79.8% (active).
Under `O=C1NC(c2cccnc2)Nc2sc3c(c21)CCCC3` (stereo not given) stands -24.5% (inactive); under `CCCCn1c(O)c(C(C)=NCCCn2ccnc2)c(=O)[nH]c1=O`, -5.8% (inactive).
As to `CCc1ccc(N2C(=O)NC(=O)/C(=C\C=C\c3ccco3)C2=O)cc1`, the inhibition was 89.4% (active).
Take `CCCCOC(=O)C1=C(N)OC2=C(C(=O)CCC2)[C@]12C(=O)N(C)c1ccccc12`: the inhibition is 2.2% (inactive).
The result for `COc1ccccc1N1CCN(Cc2ccccc2Cl)CC1` reads -17.2% (inactive).
The result for `COCCCN=Cc1c(O)[nH]c(=S)[nH]c1=O` reads -7.3% (inactive); that for `NC(=S)c1cn(C2OC(CO)C(O)C2O)c2ncnc(N)c12` (stereo not given), 104% (active); that for `O=C1NC(=O)N(c2ccccc2)C(=O)/C1=C/c1ccoc1`, -13.5% (inactive).
The result for `CC(C)n1c(=O)c(C=Nc2ccc(S(N)(=O)=O)cc2)c(O)n(Cc2ccco2)c1=O` reads -37.7% (inactive); that for `CN(C)c1ccc(/C=C/C=C2/C(=O)NC(=O)N(c3ccccc3)C2=O)cc1`, 80.9% (active); that for `C=CCn1c(O)c(/C(C)=N/N2CCCCCC2)c(=O)[nH]c1=O`, -6.9% (inactive).
For `CC(=O)c1c(O)n(-c2cccc(Cl)c2)c(=O)[nH]c1=O` (tested in a mixture with another compound), the inhibition is 1.2% (inactive).
Under `Cc1cc(C)cc(N2C(=O)NC(=O)/C(=C\C=C\c3ccco3)C2=O)c1` stands 67.1% (inactive); under `CCc1ccc(CN2CCCC(C(=O)c3sccc3C)C2)o1` (stereo not given), -19% (inactive).
Under `O=Cc1cn(Cc2ccc(F)cc2)c2ccccc12` stands 6.2% (inactive).
For the molecule `CCOC(=O)CCN=Cc1c(O)n(-c2ccc(Br)cc2)c(=O)[nH]c1=O`, the inhibition was -27.1% (inactive).
For `CN1C(=O)C(=Cc2cn(CC#N)c3ccccc23)C(=O)N(C)C1=O`, the inhibition is 1.8% (inactive).
The result for `CCC1(OC(=O)CN)C(=O)OCc2c1cc1n(c2=O)Cc2cc3ccccc3nc2-1` (stereo not given) reads 71.2% (active); that for `Cc1ncc(CN2CCCC(C(=O)c3sccc3C)C2)s1` (stereo not given), -24.9% (inactive).
The result for `O=[N+]([O-])c1ccc(N2CCNCC2)cc1Sc1ccccn1` reads -12.4% (inactive); that for `CCOC(=O)c1c(C)n(Cc2ccc3c(c2)OCO3)c2ccc(O)cc12`, -7.9% (inactive).
Under `C[C@]12CC[C@H]3C(CCC4(O)CC(O)CC[C@]34C=O)C1=CC[C@H]2c1ccc(=O)oc1` (stereo not given in full) stands 60.3% (active).
As to `Cn1cc(/C=C2\C(=O)NC(=O)N(c3ccccc3)C2=O)c2ccccc21`, the inhibition was -3.2% (inactive).
Under `COC(=O)c1c(C)n(Cc2ccc3c(c2)OCO3)c2ccc(O)cc12` stands 48.3% (active).
As for `CCCCCn1c(=O)c(C(=O)Nc2ccccc2)c(O)c2ccccc21`, the inhibition is -20.5% (inactive).
Consider `Cc1ccc(-c2cc(-c3ccc(C)cc3)[n+](C)o2)cc1`, for which the inhibition is 26.6% (inactive).
Under `COC(=O)c1ccc(NC(=O)CSc2nc3ccc(N4C(=O)C5C6C=CC(C6)C5C4=O)cc3s2)cc1` (stereo not given) stands 104% (active).
The result for `CC#CP(=O)(OC)C(O)(CF)c1ccccc1` (stereo not given) reads -41.2% (inactive); that for `Cc1nn(-c2ccccc2)c2c1CC1(C(=O)N(C)C(=O)N(C)C1=O)C1CCCCN21` (stereo not given), -10.6% (inactive).
Under `O=P(O)(O)C#Cc1ccccc1` stands -12.9% (inactive).
Consider `CCCCn1c(=O)c(C(=O)Nc2ccccc2)c(O)c2ccccc21`, for which the inhibition was 14.3% (inactive).
Under `O=C(/C=C/c1ccc2c(c1)OCO2)c1c(O)n(CCC2=CCCCC2)c(=O)[nH]c1=O` stands 34.4% (inactive); under `CC1CCCCN1Cc1c[nH]c2ccccc12` (stereo not given), -3.8% (inactive); under `COC(=O)C(C)Oc1cc(C)cc2oc(=O)c3c(c12)CCCC3` (stereo not given), -9.2% (inactive).
Consider `CCN(CC)CCCN=Cc1c(O)n(CCc2ccc(F)cc2)c(=O)[nH]c1=O`, for which the inhibition is 19.7% (inactive).
For `CCn1c(O)c(/C=N/NC(=O)c2ccncc2)c(=O)[nH]c1=S`, the inhibition was 2.7% (inactive).
The result for `Cc1cc(C)n2nc(C)[n+](C)c2n1` reads -17.4% (inactive).
As to `CCN(CC)S(=O)(=O)c1ccc(C(=O)NC2CN3CCC2CC3)cc1` (stereo not given), the inhibition was 7.1% (inactive).
On to `CCCCCCCCN=Cc1c(O)[nH]c(=O)[nH]c1=O`, for which the inhibition is -1.5% (inactive).
The result for `Cc1ccsc1C(=O)C1CCCN(Cc2sc(N(C)C)nc2Cl)C1` (stereo not given) reads 60.9% (active); that for `O=C(NC(Cc1cnc[nH]1)C(=O)O)c1ccccc1` (stereo not given), -20.8% (inactive).
Under `Cc1ccc(CN2CCCC(C(=O)c3sccc3C)C2)o1` (stereo not given) stands -19.5% (inactive).
